Potency data for 40 compounds are collected here from PubChem BioAssay (NCATS).

Records with an inconclusive call do not appear. A call without a number means that no potency is given here. Calls of active or inactive are those of the source. The call rests on the fitted dose curve; in most records, active means well fitted inhibition curve with a large enough effect in the signal ratio, with a control signal flat (not every such curve was filed as active); inconclusive means small, poorly fitted or top-dose-only effect, or effect the other way, or a change in a side signal; inactive means no such curve, though single readings can be large or run the other way; the % refers to the signal ratio.

The target in the assay is Peroxisome proliferator-activated receptor delta (Homo sapiens) (UniProt Q03181). The assay is described as follows: qHTS assay for small molecule antagonists of peroxisome proliferator-activated receptor delta signaling (AID 588535). Particulars: HEK293T PPARd-UAS-bla, beta-lactamase FRET ratio, 18 h; series mostly up to 76.7 µM. From the text: NIH Chemical Genomics Center [NCGC] U.S. Environmental Protection Agency [EPA] National Institutes of Environmental Health Sciences [NIEHS] National Toxicology Program [NTP] NCGC Assay Overview The Peroxisome proliferator-activated receptors (PPARs) are lipid-activated transcription factors of the nuclear receptor superfamily with three distinct subtypes namely PPAR alpha, PPAR delta (also called PPAR beta) and PPAR gamma. All these subtypes heterodimerizes with Retinoid X receptor (RXR) and have different physiological functions. […] This role of PPAR delta implicates the potential use of its ligands in the treatment of metabolic disorders.
Peroxisome proliferator-activated receptor delta (Homo sapiens), sequence (Q03181 whole entry, looked up): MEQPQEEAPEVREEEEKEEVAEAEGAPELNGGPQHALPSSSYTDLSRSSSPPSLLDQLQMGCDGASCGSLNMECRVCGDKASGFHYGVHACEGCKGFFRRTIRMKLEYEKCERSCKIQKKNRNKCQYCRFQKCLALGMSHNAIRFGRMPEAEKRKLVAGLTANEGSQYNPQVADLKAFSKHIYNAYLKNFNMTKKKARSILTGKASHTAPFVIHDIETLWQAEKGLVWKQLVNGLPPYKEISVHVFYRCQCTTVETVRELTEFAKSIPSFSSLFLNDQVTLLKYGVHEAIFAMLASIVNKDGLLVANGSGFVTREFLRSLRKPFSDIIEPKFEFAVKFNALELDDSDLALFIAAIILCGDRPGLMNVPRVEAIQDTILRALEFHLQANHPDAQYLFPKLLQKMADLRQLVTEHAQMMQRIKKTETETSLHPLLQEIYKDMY
NCGC Assay Protocol Summary Using a beta-lactamase reporter-gene under control Peroxisome Proliferator-Activated Receptor delta (PPAR-delta) response element, a cell-based assay [GeneBLAzer (PPAR-delta-UAS-bla assay developed by Invitrogen] was used to measure PPAR-delta ligands signaling. GeneBLAzer PPAR-delta-UAS-bla HEK293T cells were used with assay medium containing 2% charcoal/dextran FBS. The assay was performed in clear bottom black Greiner 1536-well plates. Library compounds were measured for their ability to inhibit the reporter gene activity. Compounds were screened in a titration series in 1536-well format. The fluorescence intensity (405 nm excitation, 460/530 nm emission) was measured using an EnVision plate reader. […] Concentration-response titration points for each compound were fitted to the Hill equation yielding concentrations of half-maximal inhibition (IC50) and maximal response (efficacy) values. qHTS protocol for PPAR-delta beta-lactamase assay in antagonist mode [Step] [Parameter] [Value] [Description] 1. Reagent; 5 uL; 4000 cells/well 2. Incubation; 37 C for 5 hrs 3. Compounds; 23 nL; 0.59 nM to 92 uM 4. […] Incubation; 37 C for 18 hrs 7. Detection reagent; 1 uL of CCF4-dye 8. Incubation; RT for 2 hrs 9. Detection; Fluorescence; Envision plate reader
On to `CCOP(=S)(OCC)SCn1nnc2ccccc2c1=O`, for which the Potency entry was “inactive”.
For `CCC/C(=N\OCC)C1=C(O)CC(CC(C)SCC)CC1=O` (stereo not given) the value was “inactive”.
Take `CCOP(=O)(OCC)SCSC(C)(C)C`: the Potency result is “inactive”.
For `Cc1c(F)c(F)c(COC(=O)C2C(/C=C(\Cl)C(F)(F)F)C2(C)C)c(F)c1F` (stereo not given) the value was “inactive”; for `CCC(C)c1cc([N+](=O)[O-])cc([N+](=O)[O-])c1O` (stereo not given), “inactive”; for `CCCN(CC)CC1COC2(CCC(C(C)(C)C)CC2)O1` (stereo not given), “inactive”.
Under `CC/C(=N\OC/C=C/Cl)C1=C(O)CC(C2CCOCC2)CC1=O` (stereo not given) stands “inactive”.
As for `CCC[CH2][Sn]([CH2]CCC)([CH2]CCC)[CH2]CCC`, the Potency result was “inactive”.
For `C=CC(=O)NCO` the value was “inactive”; for `CCC(C)(NC(=O)c1cc(Cl)c(C)c(Cl)c1)C(=O)CCl` (stereo not given), “inactive”.
Under `O=C(O)C(F)(F)C(F)(F)C(F)(F)C(F)(F)C(F)(F)C(F)(F)C(F)(F)C(F)(F)F` stands “inactive”; under `CC(C)(C)OOC(C)(C)c1ccc(C(C)(C)OOC(C)(C)C)cc1`, “inactive”.
As for `COP(=O)(OC)O/C(C)=C/C(=O)N(C)C`, the Potency entry is “inactive”.
Under `O=C1NCCN1Cc1ccc(Cl)nc1` stands “inactive”; under `Cc1cc(C)nc(NC(=O)NS(=O)(=O)c2ccccc2C(=O)OC2COC2)n1`, “inactive”; under `[Ga]#[As]`, “inactive”.
For `CCOC(=O)Nc1cccc(OC(=O)Nc2ccccc2)c1` the value was “inactive”.
Regarding `O=C(O)COc1ccc(Cl)cc1`, the Potency result was “inactive”.
As for `O=S(=O)(c1ccc(O)cc1)c1ccc(O)cc1`, the Potency result is “inactive”.
Take `O=C(O)C(F)(F)C(F)(F)C(F)(F)C(F)(F)C(F)(F)C(F)(F)C(F)(F)C(F)(F)C(F)(F)F`: the Potency result was “inactive”.
Under `CCc1cc(C)cc(CC)c1-c1c(OC(=O)C(C)(C)C)n2n(c1=O)CCOCC2` stands “inactive”; under `CCOP(=S)(OCC)Oc1cnc2ccccc2n1`, “inactive”.
For `CCOP(=S)(NC(C)C)Oc1ccccc1C(=O)OC(C)C` (stereo not given) the value was “inactive”.
Under `O=[N+]([O-])c1cc(C(F)(F)F)cc([N+](=O)[O-])c1Cl` stands “inactive”; under `c1cc2c3c(cccc3c1)CC2`, “inactive”; under `CSC(=O)c1c(C(F)F)nc(C(F)(F)F)c(C(=O)SC)c1CC(C)C`, “inactive”.
Regarding `O=C(O)C(F)(F)C(F)(F)C(F)(F)C(F)(F)C(F)(F)F`, the Potency entry was “inactive”.
Under `CNC(=O)Oc1cc(C)c(SC)c(C)c1` stands “inactive”; under `O=C1C=CC(=O)c2ccccc21`, “inactive”.
Under `CC1(C)CN=C(NN=C(/C=C/c2ccc(C(F)(F)F)cc2)/C=C/c2ccc(C(F)(F)F)cc2)NC1` stands 39.8 µM (active); under `CNC(=O)Oc1ccc(N(C)C)c(C)c1`, “inactive”.
`C/C(=N\C(N)=O)N(C)Cc1ccc(Cl)nc1`: the Potency result is “inactive”.
For `CCOS(=O)(=O)OCC` the value was “inactive”; for `COC(=O)c1ccccc1CS(=O)(=O)NC(=O)Nc1nc(OC)cc(OC)n1`, “inactive”; for `CCCCC(O)(Cn1cncn1)c1ccc(Cl)cc1Cl` (stereo not given), “inactive”.
For `Cc1cccc2sc3nncn3c12` the value was “inactive”; for `CCCCN(CC)c1c([N+](=O)[O-])cc(C(F)(F)F)cc1[N+](=O)[O-]`, “inactive”; for `CCNS(=O)(=O)C(F)(F)C(F)(F)C(F)(F)C(F)(F)C(F)(F)C(F)(F)C(F)(F)C(F)(F)F`, “inactive”.
Under `CCNc1nc(Cl)nc(NC(C)(C)C)n1` stands “inactive”; under `CCCC1COC(Cn2cncn2)(c2ccc(Cl)cc2Cl)O1` (stereo not given), “inactive”.
